Most compounds without a hit are left out; they make up all but 2.4% or so of the library.
ClpP mod – qHTS Assay for Activators of ClpP | ATP-dependent Clp protease proteolytic subunit (Bacillus subtilis (strain 168)), P80244 | actives 1.9% (n = 340,000) | Potency, µM (highest dose often 57.5 µM), inactives show at the top dose activity change, negative = active | AID 651965, 2013 | purified B. subtilis ClpP, FRET peptide cleavage, 20 min; active = well fitted falling curve with a large enough effect; inconclusive = small, poorly fitted or top-dose-only effect; inactive = no such curve, though single readings can be large or run the other way; also: the source files actives as falling curves though it sought activators and does not explain the sign; nearly all actives have a fitted effect of over 65% in size
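Buffer: 100 mM Tris/HCl pH8, 100 mM KCl, 0.05% low protease BSA, 2.5% glycerol, 0.01% Tween-20. ClpP 10 microg/mL final; 20 min RT; delta FRET normalized to ADEP and DMSO controls.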
PTAP TSG101 blk – blocks PTAP/TSG101 interaction to inhibit HIV-1 budding. 340,000 tested, under 10 active. Potency, µM (titrated, usually from 115 µM), for inactives: at the top dose activity change, negative = inhibition, hits mostly inhibitors. Fluorescence polarization, FITC-PTAP peptide / Tsg101 binding. Q99816; active = well fitted inhibition curve with a large enough effect in the main read-out, with a control signal flat, not every such curve was filed as active; inconclusive = small, poorly fitted or top-dose-only effect, or effect the other way, or a change in a side signal; inactive = no such curve, though single readings can be large or run the other way; also: % of control where 0% means no effect
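Steps: Tsg101 binding domain dispensed (10 uM final), compounds pinned in DMSO, FITC-labeled PTAP-motif peptide added (50 nM final); after 20 min binding at room temperature, polarization measured.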
12-LOX inh – ALOX12 (human) lipoxygenase inhibition; P18054; AID 1671190; purified 12hLO, xylenol orange hydroperoxide absorbance; actives 1.1% (n = 580,000); Potency, µM (highest dose often 108 µM), for inactives: at the highest dose activity change, negative = inhibition, hits mostly inhibitors; also: % is scaled to controls: 0 for no effect and ±100 for the full control effect
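Purified human 12hLO at 150 nM in 25 mM Hepes, 0.01% Triton X-100, pH 7.0, preincubated 15 min at room temperature with compound. Reaction started with 40 uM arachidonic acid, 30 min at room temperature. Hydroperoxide measured by Fe-xylenol orange, 573/405 nm absorbance ratio.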
Rango complex inh – prevents formation of the Rango-importin beta complex. Q14974. Rango CFP/YFP FRET sensor + importin beta, 45 min. Potency, µM (highest dose often 92.2 µM), for inactives: at the top dose inhibition of complex formation. actives 0.031% (n = 340,000). AID 540263; calls by dose curve;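 also: 0% = DMSO wells and 100% = buffer wells lacking importin beta; nearly all actives have a fitted effect of over 15% in size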
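FRET biosensor Rango (snurportin 1 IBB between N-terminal EYFP and C-terminal Cerulean), 50 nM in PBS/1 mM DTT/0.02% Tween-20/0.1% BSA, preincubated 5 min RT with compound; 0.125 microM importin beta added, 45 min RT, CFP/YFP FRET ratio read.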
Rango release inh – prevents RanGTP from dissociating the Rango-importin beta complex | Potency, µM (highest dose often 46.1 µM), for the others: at the highest dose activity change, negative = inhibition | Biochemical FRET Rango-importin beta, RanGTP-induced dissociation | O95149+P62826 | actives 0.071% (n = 340,000); calls by dose curve; also: % of control where 0% means no effect; nearly all actives have a fitted effect of over 45% in size
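Rango/importin beta premix (0.1/0.25 uM final), PBS + 1 mM DTT + 0.02% Tween-20 + 0.1% BSA; cpd 5 min RT; FRET pre-read; + RanGTP-RCC1 (0.6 uM Ran, 2 mM GTP, 0.2 uM RCC1); 45 min RT; FRET post-read, ex 430, em 486/530 nm.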
TDP1 inh – blocks human tyrosyl-DNA phosphodiesterase 1. actives 0.28% (n = 350,000). recombinant TDP1, AlphaScreen DNA substrate cleavage. AID 485290. Q9NUW8. Potency, µM (highest dose often 130 µM), for the others: at the highest dose activity change, negative = inhibition, actives largely listed as inhibitors; also: % is scaled to controls: 0 for no effect and ±100 for the full control effect; nearly all actives have a fitted effect of over 40% in size
Target sequence (Q9NUW8 whole entry, looked up): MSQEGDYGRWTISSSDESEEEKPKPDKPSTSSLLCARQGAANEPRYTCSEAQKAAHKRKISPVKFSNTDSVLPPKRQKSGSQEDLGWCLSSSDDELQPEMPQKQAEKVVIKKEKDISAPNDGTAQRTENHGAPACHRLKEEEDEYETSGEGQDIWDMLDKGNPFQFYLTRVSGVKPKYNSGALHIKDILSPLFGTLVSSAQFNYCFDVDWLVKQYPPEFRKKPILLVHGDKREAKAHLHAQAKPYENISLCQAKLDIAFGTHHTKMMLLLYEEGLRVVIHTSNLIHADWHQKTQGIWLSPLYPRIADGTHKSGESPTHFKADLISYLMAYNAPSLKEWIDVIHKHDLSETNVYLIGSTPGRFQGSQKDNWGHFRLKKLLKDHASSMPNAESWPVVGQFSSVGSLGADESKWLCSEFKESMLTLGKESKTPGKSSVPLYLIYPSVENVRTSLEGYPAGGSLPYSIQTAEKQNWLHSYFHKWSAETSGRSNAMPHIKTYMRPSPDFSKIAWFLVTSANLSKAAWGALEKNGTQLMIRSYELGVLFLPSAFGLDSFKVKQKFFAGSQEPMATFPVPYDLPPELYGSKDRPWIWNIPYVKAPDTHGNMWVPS
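E. coli-derived human Tdp1, 1 nM final. Cpd preinc 15 min RT; substrate 15 nM final, 5 min RT; AS bead mix 10 ug/ml final, 10 min RT. Signal loss = tyrosine-FITC cleavage. No-enzyme wells = max signal.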
The depositor's hits bear a star; i = inactive; ? = inconclusive; · = not tested or not shown; [ ] = remark or other dose. Unless noted, calls follow the shape of the dose curve; as a rule, active = well fitted curve in the direction sought with a large enough effect; inconclusive = small, poorly fitted or top-dose-only effect, or another doubt; inactive = no such curve, though single readings can be large; an effect the other way counts as inactive or inconclusive. Potency is read from the fitted curve at half-maximal effect.

SMILES	ClpP mod	PTAP TSG101 blk	12-LOX inh	Rango complex inh	Rango release inh	TDP1 inh
Cc1ccc(Cn2ncc3c4sc(C)cc4n(C)c3c2=O)cc1	·	·	·	·	·	-7%
CCOCCCNC(=O)c1cnc2sc(N3CCCCCC3)nn2c1=O	16µM*	·	-5%	·	·	5%
C1CNC(CN2CCOCC2)C1 (stereo not drawn)	·	·	8.9µM*	·	·	·
CC(C)COc1ccc(C(=O)OCC[N+]2(C)CCOCC2)cc1	·	·	5.6µM*	·	·	·
Cc1ccc(NC(=S)NC(=O)c2ccccc2)cc1NC(=S)NC(=O)c1ccccc1	0%	1%	4µM*	-1%	-27%	8%
CCCOC(=O)C(C#N)c1nc2ccccc2nc1Cl (stereo not drawn)	·	·	18µM*	·	·	·
Cc1cc(S(=O)(=O)N2CCOCC2)ccc1OCC(=O)Nc1ccc(F)c(Cl)c1	·	-1%	10%	0%	0%	0%[0.0935 µM]
C=CCNC(=S)NNC(N)=S	·	·	8.9µM*	·	·	·
CC(C)C(=O)Nc1ccc(NC(=S)NC(=O)c2ccccc2F)cc1	32µM*	1%	-27%	3%	-14%	0%
CCCC[C@@H]1CNC(=S)N1CC1CCCCC1	0%	-6%	50µM*	3%	-3%	5%
O=C(NCCc1ccccc1)c1ccc(CSc2nc3cccnc3n2Cc2ccc(F)cc2)cc1	5%	·	-8%	·	·	-2%
Cc1ccc(C)c(C(C)NC(=O)CC23CC4CC(CC(C4)C2)C3)c1 (stereo not drawn)	·	·	2%	·	·	·
COc1ccc(OC)c(N=c2ssnc2Cl)c1	-10%	-1%	?	0%	?	6%
COc1ccc2[nH]c(=O)c(CN(CCO)C(=O)c3ccccc3F)cc2c1	20µM*	-6%	14%	1%	-2%	2%
COc1ccc(-c2nc(CSCC(=O)NCc3ccccc3Cl)c(C)o2)cc1OC	20µM*	·	-4%	·	·	7%
Cc1cccc(N(C)C(=O)CN2C(=O)NC3(CCC(C)CC3)C2=O)c1 (stereo not drawn)	·	·	18%	·	·	·
OC1CCCN(Cc2c3ccccc3cc3ccccc23)C1 (stereo not drawn)	20µM*	4%	-21%	6%	-14%	-5%
Cc1nnc2ccc(SCC(=O)Nc3cccc(Cl)c3Cl)nn12	·	·	3%	·	·	·
O=C(NCc1ccc(-c2nc3ccccc3s2)o1)c1ccccc1Br	·	·	-21%	·	·	·
COc1ccc(NC(=O)CCSc2nc(-c3ccc(OC)cc3)cc(C(F)(F)F)n2)cc1	-13%	·	-22%	·	·	4%
CN(Cc1ccccc1)C(=O)CCSc1nc(-c2ccc3c(c2)OCO3)cc(C(F)(F)F)n1	18µM*	0%	-2%	-1%	-2%	0%
COc1ccc(-c2c(-c3ccccc3OC)sc3ccccc23)cc1F	·	·	-3%	·	·	·
CCCCNC(=O)CSCc1nc(-c2ccc(OC)c(OC)c2)oc1C	·	·	-10%	·	·	·
COc1ccc(-n2c(=S)[nH]c3ccccc32)cc1	-2%	-6%	28µM*	0%	3%	1%
CCCCCCC1C(C#N)=C(N)OC2=C1C(=O)CCC2 (stereo not drawn)	-2%	-1%	32µM*	0%	-6%	5%
SMILES	ClpP mod	PTAP TSG101 blk	12-LOX inh	Rango complex inh	Rango release inh	TDP1 inh
N#Cc1c(SCC(=O)Nc2nccs2)sc2c(O)cc(=O)[nH]c12	0%	-10%	?	-4%	-6%	·
CN(C)CCN(Cc1cc2cc3c(cc2[nH]c1=O)OCO3)C(=S)NCC1CCCO1 (stereo not drawn)	·	-1%	0%	-4%	8%	0%
COc1ccc(NC2CCN(C3CC(=O)N(c4ccc(F)c(Cl)c4)C3=O)CC2)cc1 (stereo not drawn)	2.8µM*	-1%	15%	-3%	1%	9%
Cc1noc(C)c1-c1ccc(C(=O)NCC2CC2)c2occc12	-8%	·	?	·	·	·
O=C(Cn1cc(SCc2ccc(F)cc2)c2ccccc21)N1CCOCC1	2.8µM*	-5%	-22%	-1%	-9%	3%
O=C(O)/C=C/C(=O)Nc1ccccc1-c1ccccc1	25µM*	-5%	?	1%	8%	-2%
N#Cc1nc(-c2ccco2)oc1NCc1ccco1	3.2µM*	-3%	-11%	-2%	-8%	5%
Cc1c(CCC(=O)NCc2ccccc2)c(=O)oc2c(C)c(O)ccc12	·	·	31%	·	·	·
FC(F)(F)c1ccc(Cl)c(N/N=C/c2ccccc2Cl)c1	·	·	35µM*	·	·	·
CCOC(=O)N1CCN(C(=S)NC(=O)c2cccc(OC)c2)CC1	-24%	2%	?	3%	-12%	-2%
Cc1ccc(C(C)C)c(OCC(=O)Nc2ccc3oc(C)nc3c2)c1	·	·	19%	·	·	·
CCS(=O)(=O)N1CCN(c2ccc(C(=O)NC3C4CC5CC(C4)CC3C5)cc2[N+](=O)[O-])CC1 (stereo not drawn)	25µM*	-2%	-4%	-6%	?	3%
Cc1cnc(C(=O)NCC2Cn3cccc3C(=O)N2C)cn1 (stereo not drawn)	·	·	31%	·	·	·
CCOc1cc(/C=C(/C#N)c2ccc(C(F)(F)F)cn2)ccc1O	·	·	-49%	·	·	·
Cc1cccc(NC(=O)/C=C/c2ccc([N+](=O)[O-])s2)c1	2%	-2%	-15%	?	2.1µM*[inhibitor]	5%
Cc1ccc(NC(=O)CN2C(=O)N/C(=C/c3cc(C)n(-c4ccc(C(=O)O)cc4)c3C)C2=O)cc1	·	-4%	?	?	?	·
Cc1ccc2[nH]c(=O)c(CN(CCO)C(=O)NCc3ccccc3)cc2c1	-21%	0%	9%	0%	2%	12%
Ic1ccc2noc(-c3ccccc3)c2c1	·	·	-33%	·	·	·
COc1ccc(CN(Cc2cc3cc(C)ccc3[nH]c2=O)C(=O)N(C)C)cc1	?	-6%	0%	4%	10%	3%
CN(C)c1ccc(C2/C(=C(/O)c3ccc(Br)cc3)C(=O)C(=O)N2C)cc1 (stereo not drawn)	-1%	-2%	5.6µM*	0%	1%	·
Cc1occc1C(=O)N1CCCC(O)(CNC(=O)N2CCOCC2)CC1 (stereo not drawn)	·	·	-4%	·	·	·
Cc1cc(C)c(NC(=O)C2=Cc3sc4c(c3CS2)CCCC4)c(C)c1	·	·	28µM*	·	·	·

High-throughput results (PubChem BioAssay)
